Data published in PubChem BioAssay.
Unmarked numbers belong to inactive results. Activity calls are given as the source filed them.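 Rule for the calls: active = inhibition above the hit cutoff set in the earlier primary screen (cut at about 27% in these data); inactive = the rest.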

target: Protein phosphatase methylesterase 1 (Homo sapiens) (UniProt Q9Y570); experiment: PME-1 inhibitor activity retest, confirmation, biochemical, fluorescence polarization, FP-Rh probe, triplicate (AID 2171); conditions: recombinant PME-1, FP-Rh probe fluorescence polarization; at 5.9 µM; stronger effect = higher value;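 note: 0% = enzyme with DMSO and 100% = wells lacking PME-1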
Sequence (Q9Y570 whole entry, looked up): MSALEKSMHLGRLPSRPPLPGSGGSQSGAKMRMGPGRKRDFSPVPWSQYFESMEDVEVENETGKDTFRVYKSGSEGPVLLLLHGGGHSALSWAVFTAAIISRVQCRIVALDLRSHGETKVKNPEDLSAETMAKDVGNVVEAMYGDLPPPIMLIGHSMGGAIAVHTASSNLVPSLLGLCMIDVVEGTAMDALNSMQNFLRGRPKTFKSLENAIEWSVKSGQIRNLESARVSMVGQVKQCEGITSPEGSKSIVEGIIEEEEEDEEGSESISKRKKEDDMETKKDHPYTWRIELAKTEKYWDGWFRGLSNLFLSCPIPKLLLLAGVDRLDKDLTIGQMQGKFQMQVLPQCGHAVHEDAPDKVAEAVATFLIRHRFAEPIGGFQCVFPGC

SMILES	inhibition
COc1ccc(-c2nc(-c3cccs3)c(-c3cccs3)[nH]2)cc1O	39.6% (active)
CCOc1cc(/C=C/c2ccc3cccc([N+](=O)[O-])c3n2)cc(Cl)c1O	-9.78%
Fc1cc(F)c2nc(Nc3nc4cc5c(cc4s3)OCO5)sc2c1	29.5% (active)
On1onc2c3cc(-c4ccccc4)nc3ccc21	49.3% (active)
COc1cc2c(c(OC)c1OC)-c1ccc(NC(=O)c3ccc(F)cc3)c(=O)cc1[C@@H](NC(C)=O)CC2	0.65%
COc1cc(N/N=C(\C)c2ccc(O)c(C)c2)nc(-c2ccccc2)n1	27.3% (active)
CCCCN(C)CCCNC(=O)c1cn(CC)c2ccc(S(=O)(=O)N3CCc4ccccc4C3)cc2c1=O	53.6% (active)
CCn1c2ccccc2c2cc(NC(=O)c3ccccc3[N+](=O)[O-])ccc21	20.3%
CCN(CC)c1ccc(S(=O)(=O)N2CCOCC2)cc1NC(=O)CN1CCN(Cc2ccccc2)CC1	72.3% (active)
COc1ccc(N=C2NC(=O)S/C2=C\c2ccc(N(C)C)cc2)cc1	37.2% (active)
Nc1c(C(=O)Nc2ccc(F)cc2)sc2nc(-c3ccco3)ccc12	49.6% (active)
COc1ccc(N=Nc2nc3cc(Br)c(Br)cc3n2C)c(OC)c1	50.6% (active)
CN(C)c1ccc(CNC(=O)CN(C)S(=O)(=O)c2cccc3cccnc23)cc1	32.8% (active)
O=C(Nc1cccc(C(F)(F)F)c1)c1ccc2nc(-c3ccco3)c(-c3ccco3)nc2c1	-3.36%
Cc1cc(SCC(=O)N/N=C/c2ccc(O)c(O)c2O)c(C)cc1Br	-9.75%
